Source: PubChem BioAssay
The list is not random: actives were taken first. Their share in the collection is about 1.7%.
GLP1R inv ag – GLP-1 receptor (human) inverse agonism. P43220. HEK293 GLP-1R CRE-luciferase, luminescence, 24 h; GLP-1R form is constitutively active. Potency, µM (titrated, usually from 38.3 µM), without a hit: top-dose activity change, negative = inhibition, actives largely listed as inhibitors. actives 1.6% (n = 410,000). AID 624417; also: % is scaled to controls: 0 for no effect and ±100 for the full control effect; nearly all actives have a fitted effect of over 55% in size
Target sequence (P43220 whole entry, looked up): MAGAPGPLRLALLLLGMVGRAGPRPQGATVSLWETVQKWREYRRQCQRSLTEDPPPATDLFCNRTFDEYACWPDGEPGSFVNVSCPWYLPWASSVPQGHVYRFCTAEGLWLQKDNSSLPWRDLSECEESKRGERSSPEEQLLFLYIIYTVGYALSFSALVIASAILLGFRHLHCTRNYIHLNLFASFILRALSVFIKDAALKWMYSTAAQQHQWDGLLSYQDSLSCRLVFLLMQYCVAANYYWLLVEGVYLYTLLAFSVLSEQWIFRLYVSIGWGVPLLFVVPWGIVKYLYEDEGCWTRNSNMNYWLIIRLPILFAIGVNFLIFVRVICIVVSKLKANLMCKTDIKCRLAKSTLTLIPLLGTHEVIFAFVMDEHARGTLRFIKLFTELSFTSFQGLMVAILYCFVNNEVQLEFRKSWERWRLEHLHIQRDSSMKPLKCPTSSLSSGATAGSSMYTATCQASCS
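Inverse agonists were sought by their lowering of basal cAMP reporter luciferase output in HEK293 cells stably carrying constitutively active human GLP-1R, after 24 h compound treatment.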
PTHR1 ag – agonists of human PTHR1 parathyroid hormone receptor; AID 743266; HEK293 GP2 PTHR1 cells, GloSensor cAMP luminescence, 1 h; Q03431; Potency, µM (highest dose often 115 µM), for inactives: at the top dose activation, actives largely listed as activators; actives 0.075% (n = 410,000); also: nearly all actives have a fitted effect of over 55% in size
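HEK-293-derived GP2 cells expressing PTHR1 and a GloSensor cAMP reporter, 3,000/well, plated overnight, given luciferin plus IBMX (each 0.5 mM as added) for 1 h at 37 °C, then compound for 1 h at 37 °C. Luminescence was read after 15 min at room temperature.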
GLP1R ag – GLP-1 receptor (human) agonism | HEK293 GLP-1R CRE-luciferase, luminescence, 4-6 h; cells express a hypersensitive GLP-1R form | Potency, µM (titrated, usually from 45.6 µM), inactives show top-dose activation, actives largely listed as activators | actives 0.007% (n = 380,000); also: % of control where 0% means no effect
GLP1R cytotox – cytotoxicity counter-screen for GLP-1 receptor inverse agonists; actives 0.13% (n = 410,000); HEK293 cAMP-luciferase reporter cells, luminescence, 24 h; AID 624418; Potency, µM (highest dose often 38.3 µM), for the others: at the highest dose activity change, negative = inhibition, hits mostly inhibitors;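 also: loss of luciferase light is scored as toxicity; % is scaled to controls: 0 for no effect and ±100 for the full control effect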
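A 23 nL compound transfer followed 12 hours of cell culture at 37 deg C; exposure then lasted 24 hr. Luciferase assay detection reagent was dispensed and plates read for luminescence after a 12 min room-temperature wait.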
Numbers without * were called inactive; ! = a repeat was not active; [ ] = remark or other dose. Calls follow the shape of the dose curve; as a rule, active = well fitted curve in the direction sought with a large enough effect; inconclusive = small, poorly fitted or top-dose-only effect, or another doubt; inactive = no such curve, though single readings can be large; an effect the other way counts as inactive or inconclusive. Potency is read from the fitted curve at half-maximal effect.

Results for CC1(c2ccc(OC(F)F)cc2)NC(=O)N(CC(=O)Nc2ccc(OC(F)F)cc2)C1=O (centres undefined) ?
GLP1R inv ag: 10µM*; PTHR1 ag: -19%; GLP1R ag: 2%; GLP1R cytotox: 5%

Results for CCCCNCC1C(Oc2ccc(Cl)cc2)C(=O)N1c1ccccc1C (centres undefined) ?
GLP1R inv ag: 10µM*; PTHR1 ag: -9%; GLP1R ag: 3%; GLP1R cytotox: inconclusive

How did CCCOc1ccc(CCc2n[nH]c(=S)n2-c2ccccc2)cc1 do in these assays?
GLP1R inv ag: -16%; PTHR1 ag: -13%; GLP1R ag: 14%; GLP1R cytotox: inconclusive

What do the screens show for `COc1ccc(C)cc1NC(=O)N1CCC(CN2CCOCC2)CC1`?
GLP1R inv ag: 11%; PTHR1 ag: inactive; GLP1R cytotox: 0%

Results for CC(C)(C)OC(=O)N1CCN(C(=O)c2[nH]cnc2C(=O)N[C@@H](Cc2ccccc2)C(=O)OCc2ccccc2)CC1 ?
GLP1R inv ag: 1%; PTHR1 ag: -20%; GLP1R ag: 6%; GLP1R cytotox: 8%

How did S=c1[nH]nc(C2CCCCC2)n1/N=C/c1ccncc1 do in these assays?
GLP1R inv ag: 1.8µM*; PTHR1 ag: -17%; GLP1R ag: -2%; GLP1R cytotox: 5%

What do the screens show for `OCCNc1nc(Nc2ccc(Br)cc2)nc2ccccc12`?
GLP1R inv ag: 2µM*; PTHR1 ag: -8%; GLP1R ag: -1%; GLP1R cytotox: 5%

What do the screens show for `Cc1cc(C)c(C)c(S(=O)(=O)N2CCC(C(=O)N3CCN(c4ccc(F)cc4)CC3)CC2)c1C`?
GLP1R inv ag: 5µM*; PTHR1 ag: -3%; GLP1R ag: 9%; GLP1R cytotox: 0%

What do the screens show for `CCc1ccccc1NC(=O)N(C)CCc1c(C)nn(C)c1C`?
GLP1R inv ag: 4%; PTHR1 ag: -23%; GLP1R ag: -1%; GLP1R cytotox: 2%

What do the screens show for `COC(=O)C1CCN(C(=O)COc2ccc(N(C)S(=O)(=O)c3ccc(C)cc3)cc2)CC1`?
GLP1R inv ag: 12%; PTHR1 ag: inactive; GLP1R ag: -8%; GLP1R cytotox: 0%

How did CCCn1c2ccccc2c2cnn(CC(=O)NCc3ccc(OC)cc3)c(=O)c21 do in these assays?
GLP1R inv ag: 6%; PTHR1 ag: -11%; GLP1R cytotox: -7%

Results for O=C(N/C(=C\c1ccccc1)C(=O)N1CCCCC1)c1ccc(Br)o1 ?
GLP1R inv ag: 10µM*; PTHR1 ag: -34%; GLP1R ag: -4%; GLP1R cytotox: 4%

What do the screens show for `Cc1ccc(Cl)cc1NC1=C/C(=N\S(=O)(=O)c2cccs2)c2ccccc2C1=O`?
GLP1R inv ag: 1µM*!; PTHR1 ag: -33%[57.5 µM]; GLP1R ag: -11%; GLP1R cytotox: inconclusive

How did Cc1ccccc1OCCSc1nc2ccc(NC(=O)c3cccs3)cc2s1 do in these assays?
GLP1R inv ag: 13µM*; PTHR1 ag: inactive; GLP1R cytotox: 7%

How did CCOc1ccc(S(=O)(=O)N2CCCCC2)c2ccccc12 do in these assays?
GLP1R inv ag: 10µM*; PTHR1 ag: -9%[57.5 µM]; GLP1R ag: 0%; GLP1R cytotox: 1%

How did Cc1cc(C(=O)CSc2nc3ccccc3[nH]2)c(C)n1CC1CCCO1 (centres undefined) do in these assays?
GLP1R inv ag: 4µM*; PTHR1 ag: -37%; GLP1R ag: -4%; GLP1R cytotox: -31%

What do the screens show for `Cc1ccc(-c2csc(Nc3ccccn3)n2)cc1`?
GLP1R inv ag: inconclusive; PTHR1 ag: -90%; GLP1R ag: -2%; GLP1R cytotox: -2%

Results for CCOc1cc(/C=C/C(=O)c2ccc(O)cc2)ccc1OCC(=O)N(C)C ?
GLP1R inv ag: inconclusive; PTHR1 ag: -15%; GLP1R ag: -16%; GLP1R cytotox: inconclusive

What do the screens show for `Cc1ccc(NC(=O)Cc2ccc(-n3c(C)nc4cccnc43)cc2)c(Cl)c1`?
GLP1R inv ag: 0%; PTHR1 ag: -93%; GLP1R cytotox: -7%

How did COc1ccc(N2CCN(C(=O)c3nc(-c4ccc(Cl)cc4)n4c3CCCCC4)CC2)cc1 do in these assays?
GLP1R inv ag: -7%; PTHR1 ag: -4%; GLP1R cytotox: -12%

Results for O=C(NC1CCCC1)c1cc(COc2ccc3ncccc3c2)on1 ?
GLP1R inv ag: -12%; PTHR1 ag: -28%; GLP1R ag: 4%; GLP1R cytotox: -2%

What do the screens show for `O=C1[C@@H]2Cc3c([nH]c4ccccc34)C(c3ccccc3)N2C(=O)CN1C1CCN(Cc2ccccc2)CC1` (some centres undefined)?
GLP1R inv ag: 2.2µM*; PTHR1 ag: -8%; GLP1R ag: 0%; GLP1R cytotox: inconclusive

What do the screens show for `CCNc1ccc(Br)cc(C(=O)/C=C/c2ccc(Cl)cc2)c1=O`?
GLP1R inv ag: 2.8µM*; PTHR1 ag: -30%; GLP1R ag: 0%; GLP1R cytotox: -13%

Results for Cc1ccc(-c2cc(C(=O)Nc3ccc(S(=O)(=O)N4CC(C)OC(C)C4)cc3)[nH]n2)c(O)c1 (centres undefined) ?
GLP1R inv ag: 1.1µM*; PTHR1 ag: -38%; GLP1R ag: 6%; GLP1R cytotox: -13%

How did COc1cccc(CNC(=O)CSc2c3c(nc4ccc(Cl)cc24)CCCC3)c1OC do in these assays?
GLP1R inv ag: 11%; PTHR1 ag: -57%; GLP1R cytotox: -1%

What do the screens show for `CN(C)C/C=C/C(O)(c1ccccc1)c1ccccc1`?
GLP1R inv ag: -25%; PTHR1 ag: inactive; GLP1R ag: 1%; GLP1R cytotox: -12%

How did COc1ccc(/C=N/OCC(=O)NC(c2ccccc2)c2ccccc2)c(OC)c1 do in these assays?
GLP1R inv ag: 8.9µM*; PTHR1 ag: -24%; GLP1R ag: 1%; GLP1R cytotox: 1%

How did CC1CN(c2ncnc3c2c(-c2ccccc2)cn3-c2ccc(F)cc2)CC(C)O1 (centres undefined) do in these assays?
GLP1R inv ag: 4µM*; PTHR1 ag: -23%; GLP1R ag: 12%; GLP1R cytotox: 6%

Results for Cc1cccn2c(=O)c(C(=O)NCc3ccccc3Cl)c(O)nc12 ?
GLP1R inv ag: 5%; PTHR1 ag: inactive; GLP1R cytotox: -9%

What do the screens show for `CCc1ccc2oc(C(=O)N(Cc3cccc(Cl)c3)Cc3ccco3)c(C)c2c1`?
GLP1R inv ag: 8.9µM*; PTHR1 ag: inactive; GLP1R cytotox: 13%

Results for O=C1CC(c2cccc(Cl)c2Cl)c2cc3c(cc2N1)OCCO3 (centres undefined) ?
GLP1R inv ag: 1%; PTHR1 ag: -44%; GLP1R ag: 1%; GLP1R cytotox: 0%

What do the screens show for `CCc1ccc(-n2nc(C)c3c(C(=O)Nc4ccc(Cl)cc4)cc(C)nc32)cc1`?
GLP1R inv ag: -13%; PTHR1 ag: -23%; GLP1R cytotox: 4%
